From PubChem BioAssay
A number with no mark means an inactive call. Activity calls are given as the source filed them.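 Rule for the calls: active = inhibition above the hit cutoff set in the earlier primary screen (cut at about 27% in these data); inactive = the rest.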

molecular target: Protein phosphatase methylesterase 1 (Homo sapiens) (UniProt Q9Y570); assay: human PME-1 methylesterase inhibition confirmation – biochemical, fluorescence polarization, FP-Rh probe, triplicate (AID 2171); conditions: recombinant PME-1, FP-Rh probe fluorescence polarization; at 5.9 µM; active compounds read high;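 note: 0% = enzyme with DMSO and 100% = wells lacking PME-1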
Sequence (Q9Y570 whole entry, looked up): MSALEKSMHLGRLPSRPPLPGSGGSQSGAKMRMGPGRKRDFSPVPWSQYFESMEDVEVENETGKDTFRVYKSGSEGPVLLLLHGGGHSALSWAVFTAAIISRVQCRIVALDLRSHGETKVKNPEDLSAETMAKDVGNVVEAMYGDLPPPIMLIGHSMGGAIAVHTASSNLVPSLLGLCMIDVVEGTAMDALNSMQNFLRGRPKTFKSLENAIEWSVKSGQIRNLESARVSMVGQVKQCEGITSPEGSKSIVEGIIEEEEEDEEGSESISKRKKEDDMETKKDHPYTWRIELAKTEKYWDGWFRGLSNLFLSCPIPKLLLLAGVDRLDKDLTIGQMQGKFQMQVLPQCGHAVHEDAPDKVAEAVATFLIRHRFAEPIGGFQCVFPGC

SMILES	inhibition
CSc1nsc(/C=C/Nc2ccc(O)cc2C)c1C#N	-1.46%
CCc1ccc(NC(=O)Nc2cccs2)cc1	17.9%
O=C(N/N=C/c1c(Cl)[nH]c2ccccc12)c1ccc2c(c1)OCCO2	20.6%
O=C(Nc1ccc([N+](=O)[O-])cc1)Nc1ccc2[nH]c(=O)[nH]c2c1	-15.6%
COC(=O)c1ccc(C2Nc3cccc4cccc(c34)N2)cc1	51.9% (active)
CC(C)S(=O)(=O)c1csc(NC(=O)Nc2cccc([N+](=O)[O-])c2)c1Cl	-58.5%
COc1ccc2ccccc2c1C(O)c1nccn1C (stereo not given)	23.1%
Oc1ccc(/C=N/Nc2ccnc3cc(Cl)ccc23)c(O)c1	19%
Cc1c(O)ccc(/C=N/Nc2nc(-c3cccnc3)nc3ccccc23)c1O	48.8% (active)
CCOC(=O)c1c2c3c(cccc3n(C)c1=O)C(=O)c1ccccc1-2	21%
O=C(O)c1ccc(N/N=C/c2ccc(-c3ccc(Cl)cc3Cl)o2)cc1	85.9% (active)
Oc1ccc(/C=N/Nc2ccnc3cc(Cl)ccc23)cc1O	5.4%
Cc1ccc(C(=O)Nc2nnc(CC(=O)N/N=C/c3ccc(O)c(O)c3)s2)cc1	-26.6%
Cc1ccc(-n2c(O)c(/C=N/Nc3ccc(S(=O)(=O)N4CCOCC4)cc3[N+](=O)[O-])c3ccccc3c2=O)c(C)c1	37.9% (active)
Cc1c(C(=O)O)cccc1-c1ccc(/C=N/Nc2ccc(Br)cc2)o1	39.6% (active)
CC1=Nc2ccccc2/C1=C\c1sc(Nc2ccc(C)cc2)nc1O	42.2% (active)
CCCCN(C)CCCNC(=O)c1cn(CC)c2ccc(S(=O)(=O)N3CCc4ccccc4C3)cc2c1=O	53.6% (active)
O=S(=O)(Nc1nc2ccccc2nc1Nc1cccc(S(=O)(=O)N2CCCCC2)c1)c1ccccc1	34.9% (active)
O=S(=O)(c1cccs1)N1CN(Cc2ccco2)c2nc3ccccc3nc21	13.4%
COc1cc(NC(=O)c2cc3ccccc3cc2O)c(OC)cc1Cl	9.45%
O=c1[nH]c(N/N=C\c2ccc3c(c2)OCO3)nc2ccccc12	24.6%
COc1ccc(/C=N\NC(=O)c2cc(O)c(O)c(O)c2)cc1COc1ccc(C(=O)OCC(C)C)cc1	-24.1%
O=C1C=C(N2CCOCC2)c2ccccc2C1=O	41% (active)
O=C1c2cccc3c([N+](=O)[O-])ccc(c23)C(=O)N1c1ccc(Cl)cn1	34.9% (active)
CCCn1c(N)c(C(=O)CN(C)CC(=O)Nc2ccccc2CC)c(=O)[nH]c1=O	20.4%
